Autofluor counter: counter-screen for toxin protease inhibitors: compound fluorescence | fluorescence intensity (concentration not given with the values) | compound autofluorescence counterscreen, microsphere flow cytometry; hits give high values | AID 624483 | 360,000 compounds, 3.1% hits; in the data active = fluorescence intensity above about 16000; inconclusive = no clear call, values can overlap the other calls
Mtb FBA inh: inhibits M. tuberculosis FBA enzyme; purified M. tuberculosis FBA, fluorescence read-out; inhibition, % at 1 µM; 360,000 compounds, 2.3% hits; AID 588726
Target sequence (P9WQA3 whole entry, looked up): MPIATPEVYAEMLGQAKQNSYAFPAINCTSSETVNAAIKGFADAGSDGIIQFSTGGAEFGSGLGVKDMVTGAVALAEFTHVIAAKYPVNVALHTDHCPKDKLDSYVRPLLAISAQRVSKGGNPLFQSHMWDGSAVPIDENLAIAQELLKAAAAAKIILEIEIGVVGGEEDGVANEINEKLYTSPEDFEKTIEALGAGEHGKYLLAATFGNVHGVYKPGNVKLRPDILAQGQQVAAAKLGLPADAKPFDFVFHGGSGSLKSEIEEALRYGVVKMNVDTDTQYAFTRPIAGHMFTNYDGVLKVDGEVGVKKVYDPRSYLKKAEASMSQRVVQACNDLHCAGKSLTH
BoNT-A LC inh2: blocks Botulinum neurotoxin A light chain protease; multiplex microsphere protease substrate cleavage, flow cytometry; inhibition, % at 10 µM; 360,000 compounds, 0.17% hits; AID 588499; in the data active = inhibition above about 30%; inconclusive = no clear call, values can overlap the other calls
GDH-TPI counter-1: inhibits GDH-TPI coupling enzymes, artifact for Mtb FBA screen; GDH-TPI coupled enzyme counterscreen, NADH absorbance; inhibition, % at 4.8 µM; 360,000 compounds, 1.2% hits; in the data active = inhibition above about 30%
BoNT F protease: inhibitors of Botulinum neurotoxin F light chain protease; Multiplex microsphere protease cleavage assay, flow cytometry; inhibition, % at 10 µM; 360,000 compounds, 0.22% hits; in the data active = inhibition above about 35%, passing the limit was not always enough; inconclusive = no clear call, values can overlap the other calls
Anthrax LF inh2: inhibitors of Bacillus anthracis lethal factor protease; 360,000 compounds, 0.12% hits; P15917; inhibition, % at 10 µM; multiplex microsphere protease cleavage assay, LF; in the data active = inhibition above about 30%; inconclusive = no clear call, values can overlap the other calls
Mtb FBA inh conf: Mtb FBA inhibition, confirmed. AID 651616. shares compounds with Mtb FBA inh. 5,600 compounds, 78% hits. inhibition, % at 1 µM. purified M. tuberculosis FBA, fluorescence read-out
GDH-TPI counter-2: inhibits GDH-TPI coupling enzymes, flagging Mtb FBA hits; 5,600 compounds, 81% hits; inhibition, % at 1 µM; GDH-TPI coupled enzyme counterscreen, fluorescence; shares compounds with Mtb FBA inh; in the data active = inhibition above about 10%
GDH-TPI dose: GDH-TPI dose response counter-screen for Mtb FBA; GDH-TPI coupled enzyme assay, fluorescence, artifact counterscreen; shares compounds with Mtb FBA inh; 170 compounds, 79% hits; IC50, µM; call rule not given here
Of the large screens only hits and unclear results are named; the others gave an inactive call (follow-up assays come after a bar, where shown). Most compounds without a hit are left out; they make up all but 6.7% or so of the library. Rule as the data show it, unless noted: active = inhibition above about 27%; inactive = the rest.

CCOc1ccc2nc(N3CCOCC3)nc(C)c2c1	Mtb FBA inh 51 | Mtb FBA inh conf 131 | GDH-TPI counter-2 109
COc1ccc(Cn2c(N)c(C(=O)NCc3ccco3)c3nc4ccccc4nc32)cc1	Mtb FBA inh 61.4 | Mtb FBA inh conf 190.1 | GDH-TPI counter-2 158.1
O=C(NCCCO)c1nnc(Cc2c(F)cccc2Cl)o1	none
CN(CC(=O)Nc1ccc2c(c1)OCCO2)S(=O)(=O)c1ccc(F)cc1	none
CCCCCCSc1cccc(-c2nc3ccccn3c2NCc2ccccc2)c1	Mtb FBA inh 41.9 | Mtb FBA inh conf 101.3 | GDH-TPI counter-2 66.4
CCOc1ccc(NC(=O)C(=O)NCCCn2ccnc2)cc1	Mtb FBA inh 44 | Mtb FBA inh conf 197 | GDH-TPI counter-2 164
Cc1[nH]n(-c2ccccc2)c(=O)c1C=Nc1cnc2ccccc2c1	Mtb FBA inh 34 | Mtb FBA inh conf inactive | GDH-TPI counter-2 inactive
C=CCOn1c(=O)c(-c2ccc(Cl)cc2)[n+]([O-])c2ccccc21	none
COc1cccc(N2CC(O)=C(c3nc4ccccc4c(=O)[nH]3)C2=N)c1	Mtb FBA inh 77, GDH-TPI counter-1 33 | Mtb FBA inh conf 51 | GDH-TPI counter-2 50
Cc1ccc2c(C)cc[n+](CCCS(=O)(=O)[O-])c2c1	Mtb FBA inh 43.5 | Mtb FBA inh conf inactive | GDH-TPI counter-2 inactive | GDH-TPI dose inactive
Cc1ccc2nc(-c3ccccc3O)c(Nc3ccc4c(c3)OCCO4)n2c1	none
O=C(CSc1nnc(-c2ccccn2)n1Cc1ccccc1)N1CCCC1	Mtb FBA inh 84 | Mtb FBA inh conf 101 | GDH-TPI counter-2 68
CCN(CC)CCN1C(=O)c2ccccc2NC1c1ccccc1F (stereo unspecified)	Mtb FBA inh 68.4 | Mtb FBA inh conf 168.7 | GDH-TPI counter-2 88.0
COc1cccc(CNC(=O)c2ccc3c(c2)N(C)CCS3)c1OC	Mtb FBA inh 88 | Mtb FBA inh conf 49 | GDH-TPI counter-2 45
Cc1nn(CCO)c2nc(-c3cccs3)cc(C(F)(F)F)c12	Mtb FBA inh 100 | Mtb FBA inh conf 180 | GDH-TPI counter-2 168
O=C(Nc1ccc(NC(=O)c2cccnc2)cc1)c1ccccc1	none
COc1ccc(S(=O)(=O)N2CCCC(C(=O)NCc3cccnc3)C2)cc1C (stereo unspecified)	none
O=S(=O)(Cc1ccccc1)N1CCN(C2Cc3ccccc3C2)CC1	Mtb FBA inh 29 | Mtb FBA inh conf active | GDH-TPI counter-2 active
O=S(=O)(c1ccccc1OC(F)(F)F)N1CCN(c2ccnc3cc(Cl)ccc23)CC1	none
O=C(/C=C/c1c[nH]c2ccccc12)c1ccccc1	none
O=C(C(O)c1ccc(Br)cc1)N1CCC(Nc2ccc3[nH]ncc3c2)CC1 (stereo unspecified)	Mtb FBA inh 42.0 | Mtb FBA inh conf active | GDH-TPI counter-2 active
Cc1nn(C)cc1-c1cc(C(=O)O)c2ccccc2n1	Mtb FBA inh 82 | Mtb FBA inh conf inactive | GDH-TPI counter-2 inactive | GDH-TPI dose 3.3
Cn1nc(-c2ccccc2)c2cc(C(=O)O)sc21	Mtb FBA inh 48.8 | Mtb FBA inh conf inactive | GDH-TPI counter-2 inactive
c1ccc(CNc2cnccn2)cc1	Mtb FBA inh 69 | Mtb FBA inh conf 108 | GDH-TPI counter-2 93
CN1C(=O)c2ccc(NC(=O)c3ccc(Cl)cc3Cl)cc2C1=O	Mtb FBA inh 38 (no result: Autofluor counter, BoNT-A LC inh2, BoNT F protease, Anthrax LF inh2) | Mtb FBA inh conf 95 | GDH-TPI counter-2 70
Cc1cc(=O)oc2cc(OCC(=O)NCCCN3CCCC3=O)c(Cl)cc12	none
CC(OC(=O)c1ccc(Cl)c(S(=O)(=O)N2CCc3ccccc32)c1)C(=O)Nc1ncc(Cl)cc1Cl (stereo unspecified)	Mtb FBA inh 64 | Mtb FBA inh conf 35 | GDH-TPI counter-2 24
CCCc1cc2c(cc1NC(=O)Cc1ccccc1)OCO2	none
CCC(C)n1c(O)c(C=NCc2cccnc2)c(=O)[nH]c1=S (stereo unspecified)	none (no result: Autofluor counter, BoNT-A LC inh2, BoNT F protease, Anthrax LF inh2)
O=C(c1cc2c(ccc3ccccc32)oc1=O)N1CCN(CCO)CC1	Mtb FBA inh 53 | Mtb FBA inh conf 63 | GDH-TPI counter-2 62
O=C(c1ccccc1)c1ccc(OCC(O)CN2CCOCC2)cc1 (stereo unspecified)	Mtb FBA inh 76.3 | Mtb FBA inh conf inactive | GDH-TPI counter-2 inactive | GDH-TPI dose inactive
Cc1cc(=O)oc2cc(O[C@@H]3O[C@H](CO)[C@H](O)[C@H](O)[C@H]3O)ccc12	none
COc1ccc(C2(C)NC(=O)N(CC(=O)Nc3ccc(-c4nc5ccc(C)cc5s4)cc3)C2=O)cc1 (stereo unspecified)	none
CNC(=O)c1ccc(-c2sc3nc(N4CCOCC4)c4c(c3c2N)CC(C)(C)OC4)o1	Mtb FBA inh 41 | Mtb FBA inh conf 45 | GDH-TPI counter-2 30
NC(=O)c1cc2cc(Cl)ccc2oc1=O	none
COc1cccc(C(=O)N2CCN(c3ccc(N4CCOCC4)nn3)CC2)c1	Autofluor counter inconclusive, Mtb FBA inh 29, BoNT-A LC inh2 inconclusive, BoNT F protease inconclusive, Anthrax LF inh2 inconclusive | Mtb FBA inh conf inactive | GDH-TPI counter-2 inactive
Cc1c(Br)c([N+](=O)[O-])nn1CCCC(=O)Nc1c(C)n(C)n(-c2ccccc2)c1=O	none
CCOC(=O)N/N=C\c1ccc(OC(=O)c2ccco2)cc1	none
Cc1cccc(C(=O)OCC(=O)Nc2nccs2)c1	none
Cc1cccc(-n2c(SCC(=O)Nc3nnc(C)s3)nnc2-c2ccoc2C)c1	Mtb FBA inh 46.1 | Mtb FBA inh conf 38.1 | GDH-TPI counter-2 31.3
CCSc1ccccc1C(=O)Nc1cc(OC)c(OC)c(OC)c1	none
Cc1cccc(-n2c(O)c(C=Nc3ccccc3)c3ccccc3c2=O)n1	none
S=C(NCc1cccc(Cl)c1)NC1CCCCC1	none
CC(C)=CCn1c2ccc(NC(=O)Nc3ccc(N(C)C)cc3)cc2c(=O)n1C	none
COc1ccc(-c2c(C)oc3c(CN4CCCC(C)C4)c(O)ccc3c2=O)cc1OC (stereo unspecified)	Mtb FBA inh 38.5 | Mtb FBA inh conf inactive | GDH-TPI counter-2 inactive
O=C(/C=C/c1cccc(Cl)c1)c1nc2ccccc2[nH]1	none
Cc1cc(CC(C)C)n(-c2nc3ccccc3c(=O)n2OCC(=O)N(C)C)n1	none
CNC(=O)c1ccc(-c2sc3nc(N4CCOCC4)c4c(c3c2N)CCCC4)o1	none
O=C1c2ccc(-c3ccc4c(c3)C(=O)N(CCCO)C4=O)cc2C(=O)N1CCCO	Mtb FBA inh 36, BoNT F protease inconclusive | Mtb FBA inh conf inactive | GDH-TPI counter-2 inactive
NC(=O)c1nsc(C(=O)N(c2ccccc2)C(C(=O)NCc2ccc(F)cc2)c2ccc(O)cc2)c1N (stereo unspecified)	Mtb FBA inh 37 | Mtb FBA inh conf inactive | GDH-TPI counter-2 inactive
O=C(NCc1ccc2c(c1)OCO2)c1cccc(Cl)c1	none
O=C(c1cc2c(s1)-c1ccccc1OC2)N1CCN(c2ccccc2)CC1	none

Source: PubChem
